Measurements published in the supplement of paper PMC12494721.
Structures can show the parent of a compound that is named as a salt.

The compounds below were run on Ruminococcus gnavus DSM 108212 (assay: fold change of 2-Phenylethylamine concentration vs plate DMSO controls (fold change (ratio)); higher = more amine produced, active = hit call of the paper (significant change in both replicates, either direction)). Conditions: incubation time: 27 h, anaerobic, 37 °C;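 for the amine columns active = adjusted P below 0.05 in both replicates with a change the same way and a mean fold change under 0.8 or over 1.25; inactive = the rest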.
Method in brief: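 Amine values are fold changes relative to DMSO-only wells on the same plate. They derive from 27 h, 37 °C anaerobic mGAM cultures of four gut bacterial strains in 80 µL wells, dosed at 20 µM final, or 50 µM final for sweeteners. Extraction of the whole culture, LC–triple-quadrupole MS in dynamic MRM mode, external calibration curves and within-batch drift correction were used, with 2 biological replicates averaged.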

Fold change of 2-Phenylethylamine concentration, inactive:
O=c1n(CCCN2CCN(c3cccc(Cl)c3)CC2)nc2ccccn12 [Trazodone hydrochloride] (20 µM) 0.799, NNc1nncc2ccccc12 [Hydralazine hydrochloride] (20 µM) 0.96, CN(C/C=C/c1ccccc1)Cc1cccc2ccccc12 [Naftifine hydrochloride] (20 µM) 1.01, N=c1nc(N2CCCCC2)cc(N)n1O [Minoxidil] (20 µM) 1.05, C=CC[C@@H]1/C=C(\C)C[C@H](C)C[C@H](OC)[C@H]2O[C@@](O)(C(=O)C(=O)N3CCCC[C@H]3C(=O)O[C@H](/C(C)=C/[C@@H]3CC[C@@H](O)[C@H](OC)C3)[C@H](C)[C@@H](O)CC1=O)[C@H](C)C[C@@H]2OC [Tacrolimus Monohydrate] (20 µM) 1.02
